NCF1 inh: inhibitors of human p47phox binding | P14598 | p47phox/p22phox peptide binding, fluorescence polarization, 2 h | inhibition, % at 24.7 µM | 220,000 compounds, 0.53% hits | AID 1274;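 active = inhibition above about 30%, limit read from the data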;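 note: 0% = p47phox with labelled peptide and 100% = labelled peptide alone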
Target sequence (P14598 whole entry, looked up): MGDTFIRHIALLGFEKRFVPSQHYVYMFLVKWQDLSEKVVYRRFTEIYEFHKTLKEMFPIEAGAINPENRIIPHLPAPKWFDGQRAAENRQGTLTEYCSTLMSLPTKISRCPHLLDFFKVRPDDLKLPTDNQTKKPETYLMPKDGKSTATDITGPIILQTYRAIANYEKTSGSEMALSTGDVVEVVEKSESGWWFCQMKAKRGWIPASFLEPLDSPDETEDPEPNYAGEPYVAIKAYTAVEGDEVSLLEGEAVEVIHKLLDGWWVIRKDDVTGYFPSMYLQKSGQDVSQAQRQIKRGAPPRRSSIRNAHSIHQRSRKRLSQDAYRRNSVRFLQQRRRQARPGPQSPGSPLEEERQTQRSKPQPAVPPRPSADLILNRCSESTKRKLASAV
Redox H2O2 prof: compounds producing H2O2 with reducing agent – biochemical, NIH compound library profiling, artefact control for MLSCN library redox annotation, primary screen. activation, % at 10 µM. DTT-dependent redox cycling H2O2, phenol red/HRP absorbance; 100% = 100 µM peroxide control, 0% = buffer. 200,000 compounds, 0.03% hits;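 active = activation of at least 50% relative to the plate's high and low controls in the primary single-dose screen; inactive = activation below 50%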;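 note: compound incubated with DTT at 0.8 mM final as the reducing agent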
Arbovirus anti: blocks arbovirus infection. arbovirus infection cell-based antiviral screen. inhibition, % at 10 µM. 200,000 compounds, 0.37% hits. AID 1251; in the data active = inhibition above about 30%
Efa HMGR inh: inhibitors of class II HMG-CoA reductase from Enterococcus faecalis | purified E. faecalis HMGR, NADPH absorbance 340 nm kinetic | inhibition, % at 10 µM | AID 1066 | 190,000 compounds, 0.41% hits;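 active = inhibition above a set limit, the median over all tested compounds plus 3 SD, cut at about 9.5% in these data; inconclusive = no clear call, values can overlap the other calls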;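 note: enzyme runs in reverse so mevalonate oxidation gives rising NADPH absorbance; 0% = complete reaction with DMSO and 100% = background rate lacking mevalonate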
Ins promoter up: MIN6 insulin promoter up-regulation; z-score at 5 µM; AID 1625; MIN6 insulin promoter-GFP reporter, high-content imaging; active compounds read high; 190,000 compounds, 0.3% hits;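 active = z-score above 3 at 5 µM with at least 500 cells counted in the well; inconclusive = wells under 500 cells, flagged as cytotoxic or low count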
Autophagy mod: modulators of autophagy. calls only at 10 µM (by protocol). 190,000 compounds, 0.98% hits. MEF GFP-LC3 puncta imaging; test concentration mostly 10 µM;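 active = percentage of spot-positive cells more than 3 SD above its plate mean, without a fluorescence outlier flag or 80% toxicity; inconclusive = no clear call, values can overlap the other calls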;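 note: spot-positive cell cutoff set from DMSO-treated cells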
Starred values were filed as active, the others as inactive; i = inactive; ? = inconclusive; . = no result given; + = active, no number; ! = a repeat was not active. A selection: hits, their analogues and other compounds. The true share with any hit is near 2.2%.

SMILES | NCF1 inh | Redox H2O2 prof | Arbovirus anti | Efa HMGR inh | Ins promoter up | Autophagy mod
Cc1ccc(C(=O)O)cc1-c1ccc(/C=C2/NC(=O)N(c3ccccc3)C2=O)o1 | -35 | 2 | 40* | -5 | . | i
CN(c1cccc(Cl)c1)S(=O)(=O)c1cccc(C(=O)Nc2nc3ccccc3[nH]2)c1 | -15 | 0 | -8 | -3 | -1.6 | i
Cc1ccc(C(C(=O)NC(C)(C)C)N(Cc2cccs2)C(=O)c2ccc3c(c2)OCCO3)cc1 (centres undefined) | 52* | 0 | 4 | -4 | -0.11 | i
COc1ccc2c(C(=O)CN3CCSCC3)c[nH]c2c1 | -16 | . | . | . | 0.07 | .
Cc1nc2c(c3c1[nH]c1ccccc13)C(O)CC(C)(C)C2 (centres undefined) | 6 | -1 | 54* | -2 | -0.87 | i
CCc1ccc(NC(=O)C(=O)NCCN2CCN(S(C)(=O)=O)CC2)cc1 | -3 | 0 | 3 | 11* | -0.25 | i
Nc1ccc(-c2cnc[nH]2)cc1[N+](=O)[O-] | -4 | . | . | . | -0.2 | .
Cc1c(Br)c(=O)[nH]c(=O)n1COCc1ccccc1 | -21 | -2 | 9 | -2 | -0.29 | i
Cc1cc(=O)c2cccc(Br)c2[nH]1 | 0 | 1 | 1 | 12* | 0.15 | i
COC(=O)CN1C(=S)N(Cc2ccccc2)C(=O)C1CC(=O)Nc1ccc(OC)cc1 (centres undefined) | -5 | -1 | -8 | -4 | . | i
CC(C)S(=O)(=O)c1nsc2nc(=O)c(/C=C3\C=Nc4ccccc43)c(N)n12 | -12 | -1 | 37* | 3 | 0.08 | i
O=C(/C=C/c1cccc(Cl)c1)NCc1ccccc1 | -3 | -1 | -14 | 0 | 0.71 | i
Cc1ccsc1C(=O)OCC(=O)N1CCc2ccccc2C1 | 1 | -2 | 2 | -1 | -0.03 | i
COc1ccc2nc3cc(Cl)ccc3c(Nc3cc(C(C)C)c(O)cc3C)c2c1 | 30 | . | . | . | . | .
COc1cccc(OC)c1OCCN(C)C | -5 | 0 | 8 | -5 | 4* | i
CC(C)CCNC(=O)CCCC1=NS(=O)(=O)c2ccccc2N1 | 0 | 0 | 1 | 3 | 0.47 | i
CCCNS(=O)(=O)c1ccc(OC)c(Cl)c1Cl | 30* | 0 | -4 | 1 | 0.23 | i
CCC(C)C(NC(=O)C1CCC(C)CC1)C(=O)NCc1ccccn1 (centres undefined) | -7 | 0 | -7 | -7 | . | i
O=C(NCCCN1CCOCC1)C1CC(=O)N(CCc2ccccc2)C1 (centres undefined) | 0 | 0 | 3 | -1 | -0.1 | i
O=C(OCC(=O)c1ccc(S(=O)(=O)N2CCCC2)cc1)C1=COCCO1 | + | 0 | 6 | -4 | 0.13 | i
CCN(CC)C(=O)CSc1nc(N)c2c3c(sc2n1)CC(C)CC3 (centres undefined) | 59* | 0 | -24 | 1 | . | i
COc1ccc(-c2csc(NC(=O)Cc3cccc4ccccc34)c2C(=O)O)cc1 | -16 | 1 | 47* | 1 | -0.79 | i
Cc1nn(-c2ccccc2)c2nc(C(F)(F)F)[nH]c(=O)c12 | -2 | 0 | 37* | -11 | 0.63 | i
Cc1cc(C)c2[nH]c(=O)c(CN(CC3CCCO3)S(=O)(=O)c3ccc4c(c3)OCCO4)cc2c1 (centres undefined) | 5 | 2 | -4 | -5 | -0.32 | i
Cn1ncc(N=Cc2ccc([N+](=O)[O-])cc2)c1C(=O)N1CCOCC1 | -4 | 0 | 1 | -6 | 0.25 | i
SMILES | NCF1 inh | Redox H2O2 prof | Arbovirus anti | Efa HMGR inh | Ins promoter up | Autophagy mod
O=C(Nc1c(C(=O)O)[nH]c2ccc(F)cc12)c1cccc(C(F)(F)F)c1 | -5 | . | . | . | -0.41 | .
COc1ccc(CN(C)Cc2cc(=O)n3ccsc3n2)c(OC)c1OC | -10 | -2 | 3 | 2 | -0.03 | i
COC(=O)Nc1nc(-c2ccccc2)c(C(=O)c2ccc(Cl)cc2)s1 | -2 | 1 | -22 | -7 | 0.11 | i
CC(C)N1CC2=C(OC(N)=C(C#N)C2c2cccnc2)/C(=C/c2cccnc2)C1 (centres undefined) | 77* | -1 | -2 | -1 | 0.47 | i
Cc1cccc(C)c1Nc1nc2ccccc2o1 | -10 | 0 | 46* | -2 | -0.71 | i
CCOC(=O)c1oc2nc3c(cc2c1N)CCCC3 | -1 | . | . | . | -0.21 | .
Cc1c(C(=O)NCc2ccc3c(c2)OCO3)cccc1[N+](=O)[O-] | -9 | 0 | -14 | -3 | -0.38 | i
CCN(CC)c1ccc2c(c1)OC(N)=C(C#N)C2c1cccnc1 (centres undefined) | -70 | -1 | -5 | -5 | -1.7 | +
Nc1c(C(=O)NCCN2CCOCC2)c2nc3ccccc3nc2n1-c1ccccc1 | -11 | 0 | 1 | 2 | . | i
Cc1cc(C(=O)N[C@@H](c2ccccc2)[C@]2(C)C[C@H]2[C@@H](C)C(=O)Nc2ccc3ccccc3c2)no1 | -11 | 1 | -19 | -1 | 0.63 | i
O=C(NCc1cccs1)C(=O)c1cn(CC(=O)N2CCCC2)c2ccccc12 | -4 | -1 | 5 | -1 | 0.01 | i
Cc1ccc(C)c2[nH]c(=O)c(CN(CCN3CCCC3)C(=O)Nc3cccc(Cl)c3)cc12 | -16 | 2 | -16 | -5 | . | +
Cc1ccc(C(=O)C2CCN(C(=S)NCC3CCCO3)CC2)cc1 (centres undefined) | -15 | -1 | 9 | -4 | . | i
COC(=O)Cc1c(C)nc2nc(NCc3ccccc3OC)[nH]n2c1=O | -11 | 1 | 5 | -6 | 4.3* | i
O=[N+]([O-])c1ccc(N/N=C/c2ccc(OCc3cccc4ccccc34)cc2)nc1 | -24 | 2 | -14 | 0 | . | +
C/C(=N\NC(=O)c1[nH]c2c([N+](=O)[O-])cc(C)cc2c1-c1ccccc1)c1cccnc1 | 35* | -3 | -17 | -7 | -0.9 | i
CCCCCn1nc(-c2ccccc2)c2nc3ccccc3nc21 | -8 | 3 | -10 | 3 | . | +
CC1CC(C)(C)Nc2ccc(N=O)cc21 (centres undefined) | 0 | -1 | -33 | 0 | 4.1* | +
COc1ccc(C2=NOC(C(=O)NCc3cccs3)C2)cc1 (centres undefined) | -13 | 0 | -18 | -8 | -1.1 | +
COc1ccc2nc(Nc3nc(CSc4nnnn4-c4ccccc4)cc(=O)[nH]3)nc(C)c2c1 | 4 | 1 | -23 | 2 | -0.43 | +
O=C(O)CC12CSc3[nH]c(=O)sc3C1c1ccccc1OC2=O (centres undefined) | 4 | -1 | 2 | -7 | 3.2* | i
O=[N+]([O-])c1cc(Oc2cccnc2)cc([N+](=O)[O-])c1 | -1 | 0 | -16 | -1 | 0.42 | +
CC1CCCC(C)N1CC(C)(C)NS(=O)(=O)c1ccc(Cl)cc1 (centres undefined) | -3 | 1 | -7 | -4 | -0.25 | i
O=C(CSc1n[nH]c(=O)[nH]c1=O)c1ccccc1 | -5 | 1 | 0 | -1 | -0.23 | i
O=C(Nc1ccc2ccccc2c1)N1CCCN(CCOc2ccccc2)CC1 | -2 | . | . | . | -1.1 | .
CCOC(=O)N1CCN(C(=O)CSc2ccc(-c3cccnc3)nn2)CC1 | 3 | 0 | -4 | 10* | -0.59 | i
CCc1cc(=O)oc2cc3occ(C)c3cc12 | 4 | 0 | 6 | 1 | 0.18 | i

Source: PubChem BioAssay (several laboratories)
